# Experimental data as given in the supplement of paper PMC4962491.
# ± gives the standard deviation of the averaged measurements. Whole data set: some 1,600 compounds, median “mitochondrial oxygen consumption rate normalised to cell number, Z score over the library” near 0.065, cut for the lowest 2% near -2.2. Only a selection was taken, and the lowest values are over-represented in it overall.
# Test system: FaDu
# Assay: mitochondrial oxygen consumption rate normalised to cell number, Z score over the library; higher = higher oxygen consumption (negative = OCR reduction)
# Settings: treatment time 24 h; assay medium: 5 mM galactose, 5 mM pyruvate, 4 mM glutamine; 10 µM
# Method: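 Primary screen: FaDu cells were incubated 24 h with Pharmakon 1600 / TDI oncology set compounds at 2 or 10 uM. Mitochondrial-specific OCR (basal minus 2 uM antimycin A) was measured on a Seahorse XF96 in assay medium with 5 mM galactose, 5 mM pyruvate and 4 mM glutamine, then corrected for Hoechst cell number and expressed as a Z score […]. Compounds that cut cell number by >66% were excluded. Two repeats.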
row,Structure (SMILES),mitochondrial oxygen consumption rate normalised
1,CC1CC2C3CCC4=CC(=O)C=CC4(C)C3(F)C(O)CC2(C)C1C(=O)CO (stereo not given),0.242 ± 0.014
2,CC(C)CCCC(C)NC(C)C (stereo not given),0.505 ± 0.85
3,CNC(=O)c1c(I)c(NC(C)=O)c(I)c(C(=O)O)c1I,-0.0805 ± 0.4
4,CN1CCCN=C1/C=C/c1cccc(O)c1,0.441 ± 0.03
5,CCOc1ccc(S(=O)(=O)O)c2cccnc12,0.206 ± 0.45
6,CC(C)(C)CC(C)(C)c1cc(Cc2cc(C(C)(C)CC(C)(C)C)cc(-n3nc4ccccc4n3)c2O)c(O)c(-n2nc3ccccc3n2)c1,0.425 ± 0.54
7,O=C1c2ccccc2C(=O)C1c1ccccc1,-1.52 ± 0.92
8,NC[C@H]1O[C@H](O[C@H]2[C@H](O[C@@H]3O[C@H](CO)[C@@H](O)[C@H]3O)[C@@H](O)[C@H](N)C[C@@H]2N)[C@H](N)[C@@H](O)[C@@H]1O,0.994 ± 0.3
9,CCCCC(CC)COC(=O)C=Cc1ccc(OC)cc1 (stereo not given),0.103 ± 0.58
10,CC(COc1ccccc1)NC(C)C(O)c1ccc(O)cc1 (stereo not given),0.554 ± 0.81
11,CC(NCCc1ccc(O)cc1)C(O)c1ccc(O)cc1 (stereo not given),-0.342 ± 0.3
12,CCCCCCCCNC(C)C(O)c1ccc(SC(C)C)cc1 (stereo not given),-3.24 ± 0.087
13,CCCCC(CC)COC(=O)c1ccccc1O (stereo not given),0.409 ± 0.072
14,Clc1ccc(COC(Cn2ccnc2)c2ccc(Cl)cc2Cl)c(Cl)c1 (stereo not given),-0.399 ± 0.35
15,C=CCOC(Cn1ccnc1)c1ccc(Cl)cc1Cl (stereo not given),-0.834 ± 0.055
16,Clc1ccc(COC(Cn2ccnc2)c2ccc(Cl)cc2Cl)cc1 (stereo not given),-2.19 ± 0.39
17,NC(=O)[C@@H]1CCCN1C(=O)[C@H](Cc1c[nH]cn1)NC(=O)[C@@H]1CCC(=O)N1,-1.1 ± 0.47
18,CC(C)CC(N)=O,0.337 ± 0.48
19,O=C([O-])/C=C/C(=O)[O-].[Fe+2],-0.129 ± 0.31
20,CC(=O)Oc1cccc(O)c1,0.689 ± 0.62
21,CC(O)C(=O)O.N (stereo not given),0.0377 ± 0.64
22,Nc1ccn([C@@H]2O[C@H](CO)[C@@H](O)[C@@H]2O)c(=O)n1,0.901 ± 0.043
23,Nc1ccn([C@@H]2O[C@H](CO)[C@@H](O)[C@@H]2O)c(=O)n1 [Cytarabine;  Ara-C],1.36 ± 0.84

row,Structure (SMILES),mitochondrial oxygen consumption rate normalised
1,Nc1ncn([C@@H]2O[C@H](CO)[C@@H](O)[C@H]2O)c(=O)n1 [Azacitidine],0.38 ± 0.39
2,Nc1ncn([C@@H]2O[C@H](CO)[C@@H](O)[C@H]2O)c(=O)n1,-2.25 ± 0.072
3,Nc1ncn([C@H]2C[C@H](O)[C@@H](CO)O2)c(=O)n1 [Decitabine],0.0464 ± 0.58
4,Nc1nc2[nH]cnc2c(=S)[nH]1 [Thioguanine],0.0465 ± 0.27
5,S=c1[nH]cnc2nc[nH]c12,-1.7 ± 0.17
6,Nc1nc2[nH]cnc2c(=S)[nH]1,-2.58 ± 0.18
7,CN1CCN(c2cc3c(cc2F)c(=O)c(C(=O)O)cn3-c2ccc(F)cc2)CC1,-0.0696 ± 0.52
8,CCCCCCCCCCCCCCCCOP(=O)([O-])OCC[N+](C)(C)C,-1.18 ± 0.45
9,CCC(=O)NCC[C@@H]1CCc2ccc3c(c21)CCO3,-0.125 ± 0.067
10,CCN(CC)CCNC(=O)c1c(C)[nH]c(/C=C2\C(=O)Nc3ccc(F)cc32)c1C [Sunitinib Malate],-0.335 ± 0.17
11,CCCCCCCCCCOc1cc2c(O)c(C(=O)OCC)cnc2cc1OCC,-0.591 ± 0.88
12,Cc1cc2nc3ccc(N(C)C)cc3[s+]c2cc1N,-0.959 ± 0.51
13,CN(C)CCC=C1c2ccccc2COc2ccccc21,0.0965 ± 0.76
14,CC(=O)Oc1cc(C(C)C)c(OCCN(C)C)cc1C,-0.219 ± 0.18
15,O=C1CC[C@@H](C(=O)O)N1,0.186 ± 1.2
16,O=C1[C@H](CC[C@H](O)c2ccc(F)cc2)[C@@H](c2ccc(O)cc2)N1c1ccc(F)cc1,-0.13 ± 0.35
17,COc1ccc2cc3[n+](cc2c1OC)CCc1cc2c(cc1-3)OCO2,-5.87 ± 0.012
18,COc1ccc2c(c1OC)C(=O)O[C@@H]2[C@H]1c2c(cc3c(c2OC)OCO3)CCN1C,0.129 ± 0.48
19,CC[C@H]1OC(=O)[C@H](C)C(=O)[C@H](C)[C@@H](O[C@@H]2O[C@H](C)C[C@H](N(C)C)[C@H]2O)[C@](C)(OC)C[C@@H](C)C(=O)[C@H](C)[C@H]2N(CCCCn3cnc(-c4cccnc4)c3)C(=O)O[C@]12C,-0.0307 ± 0.49
20,NC(=O)NS(=O)(=O)c1ccc(N)cc1,0.826 ± 1.4
21,Cc1cc(-c2ccc(/N=N/c3ccc4c(S(=O)(=O)O)cc(S(=O)(=O)O)c(N)c4c3O)c(C)c2)ccc1/N=N/c1ccc2c(S(=O)(=O)O)cc(S(=O)(=O)O)c(N)c2c1O,1.24 ± 1
22,Cc1cc(=O)oc2cc(O)ccc12,0.758 ± 0.23
